Screening results deposited in PubChem by National Center for Advancing Translational Sciences (NCATS).
L3MBTL1 inh: blocks human L3MBTL1. Q9Y468. AlphaScreen L3MBTL1–H3K9me1 peptide binding. Potency, µM (titrated, usually from 57.1 µM), hits mostly inhibitors. 0.66% of 230,000 active; further: nearly all actives have a fitted effect of over 60% in size
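AlphaScreen proximity signal between nickel-chelate acceptor and streptavidin donor beads (final 10 ug/mL) reports binding of 50 nM L3MBTL1 to 75 nM biotin-H3 K9me1 peptide; complex incubated with compounds 30 min at room temperature; cefsulodin titration as control.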
POLI inh: inhibitors of human DNA polymerase iota; Pol iota fluorescent replication assay, 10 min; Potency, µM (titrated, usually from 115 µM), most hits filed as inhibitors; 1% of 390,000 active; Q9UNA4
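Pol iota at 10 nM preincubated 15 min with compounds at room temperature; reaction started with fluorescent substrate, 50 nM final. Fluorescence read kinetically at 0 and 10 min; buffer-only wells as negative control.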
Pol kappa inh-1: inhibitors of human DNA polymerase kappa | Q9UBT6 | 0.53% of 400,000 active | Potency, µM (series often up to 107 µM), most hits filed as inhibitors | purified Pol kappa, fluorescent DNA synthesis assay, 10 min | AID 588579
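Activity was followed as the change in fluorescence between reads at 0 and 10 min after starting the reaction with 50 nM substrate. Beforehand, 10 nM polymerase had been preincubated with compound for 15 min at room temperature.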
Pol beta inh: blocks human DNA polymerase beta activity; P06746; Pol beta primer extension/strand displacement, fluorescence kinetic; Potency, µM (doses to about 114 µM), most hits filed as inhibitors; 1.3% of 340,000 active; AID 485314
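Human Pol beta at 10 nM; strand-displacement substrate 50 nM final. Compound exposure 15 min at room temperature before start, reaction 10 min at room temperature.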
Pol eta inh-1: inhibitors of human DNA polymerase eta; Q9Y253; recombinant Pol eta, fluorescent DNA replication assay; Potency, µM (highest dose often 114 µM), usual class: inhibitors; 1.2% of 390,000 active; AID 588591
Target sequence (Q9Y253 whole entry, looked up): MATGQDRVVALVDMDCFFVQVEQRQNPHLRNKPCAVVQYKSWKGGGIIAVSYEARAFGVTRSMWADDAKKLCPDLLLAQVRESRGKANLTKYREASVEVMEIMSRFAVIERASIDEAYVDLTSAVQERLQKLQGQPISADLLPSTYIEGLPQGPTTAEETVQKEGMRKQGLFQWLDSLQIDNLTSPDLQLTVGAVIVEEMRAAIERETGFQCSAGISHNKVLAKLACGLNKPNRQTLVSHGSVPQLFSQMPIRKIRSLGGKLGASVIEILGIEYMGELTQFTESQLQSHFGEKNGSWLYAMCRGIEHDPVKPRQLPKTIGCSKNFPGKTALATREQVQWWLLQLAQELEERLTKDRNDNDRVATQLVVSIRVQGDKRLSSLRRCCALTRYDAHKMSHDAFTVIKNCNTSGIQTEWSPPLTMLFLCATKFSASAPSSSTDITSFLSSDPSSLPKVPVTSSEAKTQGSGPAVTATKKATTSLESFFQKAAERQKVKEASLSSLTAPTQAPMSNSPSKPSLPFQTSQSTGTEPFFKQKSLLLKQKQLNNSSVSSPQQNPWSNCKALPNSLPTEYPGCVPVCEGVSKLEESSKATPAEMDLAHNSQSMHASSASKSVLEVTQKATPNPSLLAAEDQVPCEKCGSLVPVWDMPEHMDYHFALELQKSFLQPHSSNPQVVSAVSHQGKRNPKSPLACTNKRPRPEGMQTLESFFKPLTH
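Pol eta (10 nM) was preincubated with compounds for 15 min at room temperature, after which fluorescent replication substrate (50 nM final) was added to start the reaction. Fluorescence was read kinetically at 0 and 10 min.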
GALK confirm: confirmation of human galactokinase (GALK) inhibitors | Potency, µM (top dose mostly 115 µM), hits mostly inhibitors | shares compounds with Pol eta inh-1 | purified GALK, Kinase-Glo ATP depletion luminescence | AID 2015 | 70% of 150 active
GALK redox cs: redox cycling activity in phenol red-HRP assay; shares compounds with Pol eta inh-1; 40% of 150 active; Potency, µM (top dose mostly 115 µM), hits mostly inhibitors; Phenol red-HRP H2O2 redox cycling, absorbance 600 nm
HEK293 viability: reduces HEK-293 cell viability in GALK counter-screen; shares compounds with Pol eta inh-1; HEK-293 viability, ATP luminescence (CellTiter-Glo), 24/48 h; Potency, µM (series often up to 46.1 µM), usual class: inhibitors; 10% of 170 active
Pol kappa inh-2: Pol kappa (human) inhibition, cherry-pick confirmation | AID 720501 | 76% of 920 active | shares compounds with Pol eta inh-1 | purified Pol-kappa, fluorescent strand-displacement substrate | Potency, µM, usual class: inhibitors
Pol eta inh-2: confirmation of human DNA polymerase eta inhibitors. shares compounds with Pol eta inh-1. Pol eta primer extension, TAMRA/BHQ fluorescence, 10 min. Potency, µM, hits mostly inhibitors. 64% of 2,600 active
A number is an active result; [ ] = another dose, or the depositor's remark. This is a sample that favours compounds with a hit; in the whole collection about 2.4% have one here. The call rests on the fitted dose curve; in most records, active means well fitted curve in the direction sought with a large enough effect; inconclusive means small, poorly fitted or top-dose-only effect, or another doubt; inactive means no such curve, though single readings can be large; an effect the other way counts as inactive or inconclusive.

What do the screens show for `CCOC1=C/C(=C/c2c(N)n3nc(-c4ccccc4)sc3nc2=O)C=CC1=O`?
L3MBTL1 inh: inactive; POLI inh: inconclusive; Pol kappa inh-1: inconclusive; Pol beta inh: 35.5µM; Pol eta inh-1: 28.2µM; Pol eta inh-2: inconclusive

What do the screens show for `Cc1c(CCOC(=O)c2ccc(N3CCOCC3)c([N+](=O)[O-])c2)sc[n+]1CC#N`?
POLI inh: inconclusive; Pol kappa inh-1: inactive; Pol beta inh: inconclusive; Pol eta inh-1: 50.1µM; Pol kappa inh-2: 75.2; Pol eta inh-2: inconclusive

What do the screens show for `COc1cc2c(cc1NC(=O)COc1ccc(Br)cc1C)oc1ccccc12`?
POLI inh: inactive; Pol kappa inh-1: inactive; Pol beta inh: inactive; Pol eta inh-1: inactive

Results for COc1ccc(OC)c(NC(=O)CSC2=Nc3ccccc3C3=NC(CCC(=O)NCc4ccccc4)C(=O)N23)c1 (configuration not stated) ?
POLI inh: inactive; Pol kappa inh-1: inactive; Pol beta inh: inactive; Pol eta inh-1: inactive

Results for COc1cccc2cc(C(C)=O)c(=O)oc12 ?
POLI inh: inactive; Pol kappa inh-1: inactive; Pol beta inh: inactive; Pol eta inh-1: inactive

What do the screens show for `COc1ccc(CN2CCN(C(=O)c3ccco3)CC2)cc1OC`?
L3MBTL1 inh: inactive; POLI inh: inactive; Pol kappa inh-1: inactive; Pol beta inh: inactive; Pol eta inh-1: inactive

How did CCc1ccccc1NC(=O)Cn1c(=O)n(Cc2ccco2)c(=O)c2sc3ccccc3c21 do in these assays?
POLI inh: inactive; Pol kappa inh-1: inactive; Pol beta inh: inactive; Pol eta inh-1: inactive

How did CCOC(=O)C1(Cc2cccc(F)c2)CCN(C(=O)COC)CC1 do in these assays?
L3MBTL1 inh: inactive; POLI inh: inactive; Pol kappa inh-1: inactive; Pol beta inh: inactive; Pol eta inh-1: inactive; GALK confirm: inactive; GALK redox cs: inactive; HEK293 viability: inactive

Results for COc1cc(/C=C2\CCCc3c2nc2ccccc2c3C(=O)O)cc([N+](=O)[O-])c1O ?
POLI inh: 13µM; Pol kappa inh-1: 79µM; Pol beta inh: 14µM; Pol eta inh-1: 20µM; Pol eta inh-2: 48

What do the screens show for `Cc1ccc(C)c(Nc2nnc(-n3nc(C)cc3C)c3ccccc23)c1`?
POLI inh: inconclusive; Pol kappa inh-1: inactive; Pol beta inh: inactive; Pol eta inh-1: inactive

Results for N=C1/C(=C\c2coc3ccccc3c2=O)C(=O)N=C2SC=CN12 ?
POLI inh: inactive; Pol kappa inh-1: inconclusive; Pol beta inh: inconclusive; Pol eta inh-1: 40µM; Pol eta inh-2: inconclusive

How did NS(=O)(=O)c1cccc(C(=O)NC2CCSc3ccccc32)c1 (configuration not stated) do in these assays?
POLI inh: inactive; Pol kappa inh-1: inactive; Pol beta inh: inactive; Pol eta inh-1: inactive

How did O=C(O)c1cc(S(=O)(=O)O)ccc1O do in these assays?
L3MBTL1 inh: inactive; POLI inh: inactive; Pol kappa inh-1: inactive; Pol beta inh: inactive; Pol eta inh-1: inactive

How did O=C(c1ccco1)N1CCN(C2CN(Cc3ccc([N+](=O)[O-])cc3)S(=O)(=O)C2)CC1 (configuration not stated) do in these assays?
Pol eta inh-1: inactive

What do the screens show for `O=C1C=C(c2ccc3cc[nH]c3c2)C[C@@H](c2ccc3c(c2)OCO3)C1`?
L3MBTL1 inh: 31.6µM; POLI inh: 14.1µM; Pol kappa inh-1: 79.4µM; Pol eta inh-1: 22.4µM; Pol eta inh-2: 75.7

How did O=C(Nc1cccc(-c2nc3ncccc3o2)c1)c1ccc(-c2cccc(Cl)c2Cl)o1 do in these assays?
POLI inh: inconclusive; Pol kappa inh-1: inactive; Pol beta inh: inconclusive; Pol eta inh-1: inactive

Results for COc1ccc(OC)c(CNC(=O)c2ccc3c(c2)c(C)c(C)n3Cc2ccc(Cl)cc2)c1 ?
POLI inh: inactive; Pol kappa inh-1: inactive; Pol beta inh: inactive; Pol eta inh-1: inactive

Results for CCNc1nc(NCC)n2c(SCC(=O)Nc3cc(OC)ccc3OC)nnc2n1 ?
L3MBTL1 inh: inactive; POLI inh: inactive; Pol kappa inh-1: inactive; Pol eta inh-1: inactive

What do the screens show for `C#Cc1ccc([C@H]2C=C(C(=O)OCC=C)O[C@@H](OCCCCO)C2)cc1`?
POLI inh: 56.2µM; Pol kappa inh-1: inconclusive; Pol eta inh-1: 31.6µM; Pol eta inh-2: 67.5

Results for CC(C)Oc1ccc(CNC(=O)c2cccc(NC(=O)N3CCSc4ncccc43)c2)cc1 ?
POLI inh: inactive; Pol kappa inh-1: inactive; Pol beta inh: inactive; Pol eta inh-1: inactive

What do the screens show for `COc1ccc(/C=C/C(=O)Nc2ccc(Cl)c(Cl)c2)cc1OC`?
POLI inh: inactive; Pol kappa inh-1: inactive; Pol beta inh: inactive

How did COc1ccc2c(CC(=O)N3CCN(S(=O)(=O)c4cccs4)CC3)coc2c1 do in these assays?
L3MBTL1 inh: inactive; POLI inh: inactive; Pol kappa inh-1: inactive; Pol beta inh: inactive; Pol eta inh-1: inactive

How did COc1cc(/C=C2\SC(=S)N(NC(=O)c3ccccc3O)C2=O)ccc1O do in these assays?
POLI inh: 14µM; Pol kappa inh-1: inconclusive; Pol beta inh: inconclusive; Pol eta inh-1: inconclusive; Pol kappa inh-2: 42

What do the screens show for `O[C@H](CCCN1CCN(c2ncc(F)cn2)CC1)c1ccc(F)cc1`?
Pol kappa inh-1: inactive[19.4 µM]

How did COc1ccc(-c2ccc(CN3C(C(C)C)C(=O)N(Cc4cn(CCC5OCCO5)nn4)CCS3(=O)=O)cc2)cc1 (configuration not stated) do in these assays?
Pol eta inh-1: inactive

Results for Cc1cc2nccc(/C=C/c3ccc(N(C)C)cc3)c2cc1C ?
POLI inh: inconclusive; Pol kappa inh-1: inactive

How did COc1ccc(N=C2NC(=O)/C(=C\C=C\c3ccco3)S2)cc1 do in these assays?
L3MBTL1 inh: 32µM; POLI inh: inconclusive; Pol kappa inh-1: inconclusive; Pol beta inh: 10µM; Pol eta inh-1: 40µM; Pol eta inh-2: inconclusive

Results for CC(=O)N=c1c(C#N)cc2c(=O)n3cccc(C)c3nc2n1Cc1ccco1 ?
L3MBTL1 inh: inactive; POLI inh: 39.8µM; Pol kappa inh-1: inactive; Pol beta inh: inconclusive; Pol eta inh-1: 31.6µM; Pol eta inh-2: inconclusive

What do the screens show for `Cc1ccc(S(=O)(=O)N2CCCCC2)cc1C(=O)Nc1cccnc1`?
L3MBTL1 inh: inactive; POLI inh: 50.1µM; Pol kappa inh-1: inactive; Pol beta inh: 31.6µM; Pol eta inh-1: 17.8µM; Pol eta inh-2: 75.7
